# Like-named read-outs stand apart in the source and are kept apart here. Hit rate of the full screen: of about 3,300 compounds, about 60 (2%) showed an effect of 50% or more. Shown is part of a subset that was picked to be rich in strong results.
# System: HCoV-OC43
# Parameters: species or system RD; HTS, protection from HCoV-OC43 induced cell death, luminescent cell viability (CellCounting-Lite 2.0), inhibition rate
# Conditions: 24 h post infection, 1 h compound pre-incubation, 10 µM, inhibitor
Compound,OC43 Inhibition rate [%],"OC43 Inhibition rate (OC43 Inhibition rate, 24 h) [%]"
CCC(O)C(=O)O (stereo not drawn) [Sodium 2-hydroxybutanoate],-6,
C[C@@H]1CC[C@]2(C(=O)O[C@@H]3O[C@H](CO)[C@@H](O)[C@H](O)[C@H]3O)CC[C@]3(C)C(=CC[C@@H]4[C@@]5(C)C[C@@H](O)[C@H](O)C(C)(C)[C@@H]5CC[C@]43C)[C@@H]2[C@]1(C)O [Rosamultin],1,
CC(C)=C[C@@H]1CO[C@]23C[C@]4(CO2)[C@H](CC[C@@H]2[C@@]5(C)CC[C@H](O[C@@H]6OC[C@H](O)[C@H](O[C@@H]7O[C@H](COS(=O)(=O)O)[C@@H](O)[C@H](O)[C@H]7O)[C@H]6O[C@@H]6O[C@@H](CO)[C@H](O)[C@H]6O)C(C)(C)[C@@H]5CC[C@]24C)[C@H]3[C@@]1(C)O [Bacopaside I],0.8,
O=C1NCN(c2ccccc2)C12CCN(CCCOc1ccc(F)cc1)CC2 [Spiramide],69.6,
CC(=O)O[C@]12CCC(C(=O)O)=CC[C@]13CC[C@H]2[C@@](C)(/C=C/C=C(\C)C(=O)O)OC3=O [Pseudolaric Acid C2],3.3,
Cn1cncc1C[C@H](N)C(=O)O [3-Methyl-L-histidine],-5.7,
CC[C@@H](C)O [(R)-(-)-2-Butanol],0.1,
CC(=O)N[C@@H](CCCCN)C(=O)O [Acetyl-L-lysine],-0.1,
COc1cc2c(cc1OC)[C@@H](Cc1ccc(O)c(Oc3cc4c(cc3OC)CCN(C)[C@@H]4Cc3ccc(O)cc3)c1)N(C)CC2 [Liensinine],,54.6
COc1cc2c(cc1OC)[C@@H](Cc1ccc(O)c(Oc3cc4c(cc3OC)CCN(C)[C@@H]4Cc3ccc(O)cc3)c1)N(C)CC2 [Liensinine (Diperchlorate)],,24.8
COc1cc2c(cc1OC)[C@@H](Cc1ccc(O)c(Oc3cc4c(cc3OC)CCN(C)[C@@H]4Cc3ccc(O)cc3)c1)N(C)CC2 [Liensinine (perchlorate)],,0.4
CCCCCCCC/C=C/CCCCCCCC(=O)O [Elaidic acid],-0.4,
"O=C(/C=C/c1ccc(O)c(O)c1)O[C@@H]1[C@H](O)C[C@@](O)(C(=O)O)C[C@H]1OC(=O)/C=C/c1ccc(O)c(O)c1 [4,5-Dicaffeoylquinic acid]",-0.7,
C=C1[C@H](OC(=O)/C=C(\C)CC)C[C@@H](C(C)C)[C@@H]2[C@@H]([C@@H](C)OC(C)=O)C(=O)C[C@@H]12 [Tussilagone],60.7,
O=C(/C=C/C=C/c1ccccc1)CCc1ccccc1 [Alnustone],1.1,
C[C@@H]1O[C@@H](Oc2cc(O)c3c(=O)c(O)c(-c4ccc(O)cc4)oc3c2O)[C@H](O)[C@H](O)[C@H]1O [Rhodionin],0.2,
CCCCCCCCCCCCCCCCCCCCCCCCCCCC(=O)O [Octacosanoic acid],-0.6,
C[C@@H]1O[C@@H](O[C@H]2[C@H](OC(=O)[C@]34CCC(C)(C)C[C@H]3C3=CC[C@@H]5[C@@]6(C)C[C@H](O)[C@@H]7O[C@@H]8O[C@H](CO)[C@@H](O)[C@H](O)[C@H]8O[C@@H]8OC[C@H](O)[C@H](O)[C@H]8OC(=O)C[C@@](C)(O)CC(=O)OC[C@@]7(C)[C@@H]6CC[C@@]5(C)[C@]3(C)CC4)OC[C@H](O)[C@@H]2O)[C@H](O)[C@H](O[C@@H]2OC[C@@H](O)[C@H](O)[C@H]2O)[C@H]1O [Tubeimoside I],57.2,
C[C@@H]1O[C@H]2O[C@H]3[C@@H](OC[C@H](O)[C@@H]3O)OC(=O)[C@]34CCC(C)(C)C[C@H]3C3=CC[C@@H]5[C@@]6(C)C[C@H](O)[C@H](O[C@@H]7O[C@H](CO)[C@@H](O)[C@H](O)[C@H]7O[C@@H]7OC[C@H](OC(=O)C[C@](C)(O)CC(=O)O[C@@H]1[C@@H](O[C@@H]1OC[C@@H](O)[C@H](O)[C@H]1O)[C@H]2O)[C@H](O)[C@H]7O)[C@@](C)(CO)[C@@H]6CC[C@@]5(C)[C@]3(C)C[C@H]4O [Tubeimoside II],-2.8,
C[C@@H]1O[C@@H](O[C@H]2[C@H](O[C@H]3CC[C@@]4(C)[C@@H](CC[C@]5(C)[C@@H]4CC=C4[C@@H]6CC(C)(C)CC[C@]6(C(=O)O[C@@H]6O[C@H](CO[C@@H]7O[C@H](CO)[C@@H](O)[C@H](O)[C@H]7O)[C@@H](O)[C@H](O)[C@H]6O)CC[C@]45C)[C@]3(C)CO)OC[C@H](O)[C@@H]2O)[C@H](O)[C@H](O[C@@H]2O[C@H](CO)[C@@H](O)[C@H](O)[C@H]2O)[C@H]1O [Macranthoidin A],-0.3,
CC1(C)CC[C@]2(C(=O)O)CC[C@]3(C)C(=CC[C@@H]4[C@@]5(C)CC[C@H](O[C@@H]6O[C@H](C(=O)O)[C@@H](O)[C@H](O[C@@H]7OC[C@@H](O)[C@H](O)[C@H]7O[C@@H]7O[C@H](CO)[C@@H](O)[C@H](O)[C@H]7O)[C@H]6O)C(C)(C)[C@@H]5CC[C@]43C)[C@@H]2C1 [Oleanolic acid-3-O-glucosyl(1-2)xylyl(1-3)glucosiduronic acid],-0.1,
CC(=O)c1ccc2ccccc2c1 [2-Acetonaphthone],-1.5,
c1cncnc1 [Pyrimidine],-0.5,
Nc1nc(O)c2[nH]nnc2n1 [8-Azaguanine],54.4,
C/C=C/C=C/C(=O)O [Potassium sorbate],,1.3
C=C1CCC2(C(C)C)CC12 (stereo not drawn) [Sabinene],-0.5,
C[C@@H](O)CC(=O)O [(R)-3-Hydroxybutanoic acid],,-0.8

Compound,OC43 Inhibition rate [%],"OC43 Inhibition rate (OC43 Inhibition rate, 24 h) [%]"
CC(=O)[C@H]1CC[C@H]2[C@@H]3CC=C4C[C@@H](O)CC[C@]4(C)[C@H]3CC[C@]12C [Pregnenolone],1.3,
C[C@H]1[C@H]2CC[C@H]3[C@@H]4CC=C5C[C@@H](N(C)C)CC[C@]5(C)[C@H]4CC[C@]23CN1C [Conessine],52.4,
C[C@]12CC[C@H]3[C@@H](CC=C4C[C@@H](O)CC[C@@]43C)[C@@H]1CC[C@@H]2C(=O)CO [21-Hydroxypregnenolone],-0.2,
CC1(C)CC[C@]2(C(=O)O)CC[C@]3(C)C(=CC[C@@H]4[C@@]5(C)CC[C@@H](O)C(C)(C)[C@@H]5CC[C@]43C)[C@@H]2C1 [3-Epioleanolic acid],-0.6,
OC1OC[C@@H](O)[C@H](O)[C@@H]1O (stereo partly drawn) [D-Lyxose],-0.4,
C=C1C(=O)[C@@]23[C@H](O)C[C@@H]4C(C)(C)CC[C@H](O)[C@@]4(CO)[C@@H]2CC[C@@H]1[C@H]3O [Kamebakaurin],-2.9,
C=C1C(=O)[C@@]23[C@@H]4OC5O[C@@]2(O)[C@@H](O)[C@@H]2C(C)(C)CC[C@@H](O)[C@]52[C@@H]3CC[C@@H]14 [ponicidin],75.9,
C=C1C(=O)[C@]23[C@H](O)[C@H]1CC[C@H]2[C@@]12CO[C@]3(O)[C@@H](O)[C@@H]1C(C)(C)CC[C@@H]2O [Oridonin],17.2,
"CC(C)(CC(=O)O)CC(=O)O [3,3-Dimethylglutaric acid]",-0.3,
C/C=C(/C)C(=O)O[C@@H]1c2c(ccc3ccc(=O)oc23)OC(C)(C)[C@@H]1OC(=O)/C(C)=C\C [(-)-Anomalin],32.9,
C/C=C(\C)C(=O)OC1c2c(ccc3ccc(=O)oc23)OC(C)(C)C1OC(=O)/C(C)=C/C (stereo not drawn) [Praeruptorin B],7.3,
"C/C=C(/C)C(=O)OC(C)(C)[C@@H]1Cc2c(ccc3ccc(=O)oc23)O1 [Columbianadin, columbianadin]",107.6,
Nc1ccccc1C(=O)C[C@@H](N)C(=O)O [D-Kynurenine],-6.1,
CCCCCCCCCCCCCCCCCC(=O)NCc1ccccc1 [N-Benzyloctadecanamide],-0.1,
CCCCCCCC/C=C\CCCCCCCC(=O)NCc1ccccc1 [N-Benzyloleamide],56.9,
CCCCC/C=C\C/C=C\CCCCCCCC(=O)NCc1ccccc1 [N-Benzyllinoleamide],40,
COc1cc([C@@H]2[C@H]3CO[C@@]4(O)C(=O)[C@@H]2C=C([C@H]2Oc5cc(O)cc(O)c5C(=O)[C@@H]2O)[C@@H]34)ccc1O [Silydianin],-0.1,
O=C(/C=C/c1ccccc1)OCc1ccccc1 [Benzyl cinnamate],2,
O=C(CCCCCCCCc1ccc(O)cc1)c1c(O)cccc1O [Malabaricone B],54,
O=C(CCc1ccc(O)cc1)c1c(O)cc(O)cc1O [Phloretin],-0.3,
O=C(CCCCCCCCc1ccc(O)c(O)c1)c1c(O)cccc1O [Malabaricone C],12.2,
CCCCCCCCCCCCCCCCCCCCC [Heneicosane],-0.3,
CO[C@H]1[C@@H](O)[C@H](O[C@@H]2[C@@H](C)O[C@@H](O[C@H]3CC[C@@]4(C)[C@@H](CC[C@@]56O[C@@]57CC[C@@H](C(C)=O)[C@@]7(C)[C@H](OC(C)=O)[C@@H](OC(=O)c5ccccc5)[C@H]46)C3)C[C@H]2OC)O[C@H](C)[C@H]1O [Tenacissoside I],-4,
Cc1ccc(O)c(O)c1 [4-Methylcatechol],-0.9,
COc1cc(O)c(C(=O)/C=C/c2ccc(O)cc2)c(OC)c1 [Flavokawain C],4.2,
COc1cc(O)c(C(=O)/C=C/c2ccccc2)c(OC)c1 [Flavokawain B],58.3,
COc1cc(O)c(C(=O)/C=C/c2ccccc2)c(O)c1 [Pinostrobin chalcone],0,
